# Inconclusive results are not listed. A call without a number means that no potency is given here. Calls of active or inactive are those of the source. The call rests on the fitted dose curve; in most records, active means well fitted inhibition curve with a large enough effect; inconclusive means small, poorly fitted or top-dose-only effect; inactive means no such curve, though single readings can be large or run the other way.
# Target: Cytochrome P450 2D6 (Homo sapiens) (UniProt P10635)
# Assay: qHTS Assay for Inhibitors and Substrates of Cytochrome P450 2D6 (AID 891); further: nearly all actives have a fitted effect of over 60% in size
# Details: recombinant CYP2D6, luciferin-ME EGE luminescence; series mostly up to 11.4 µM
# Procedure: NIH Molecular Libraries Screening Centers Network [MLSCN]
# NIH Chemical Genomics Center [NCGC]
# The P450 gene superfamily is involved in the metabolism and clearance of xenobiotics. This assay used human CYP2D6 to measure the demethylation of ethylene glycol ester of luciferin 6' methyl ether (Luciferin-ME EGE; […]) to luciferin. The luciferin is then measured by luminescence after the addition of a luciferase detection reagent. Luciferin-ME EGE concentration in the assay was equal to its Km for CYP2D6. Inhibitors and some substrates limit the production of luciferin, and decrease measured luminescence.
# NCGC Assay Protocol Summary:
# Two uL of enzyme and substrate mix (final concentrations: 5nM CYP2D6, 30uM Luciferin-ME EGE, 100mM KPO4) were dispensed into a white, solid bottom 1536-well microtiter plate. 23nL of compound was transferred by a pin tool. The plate was incubated at room temperature for 10 min. Two uL of an NADPH regeneration solution (Promega supplied reagent) was dispensed and the reaction was allowed to continue for 60 min at room temperature. Then the reaction was stopped by reconstituted luciferin detection buffer. After another 20 min of incubation the plate was read on the ViewLux (Perkin Elmer) at 60 sec exposure and 2x2 binning. This protocol was carried out with Promega-Glo reagents and further information can be found at http://www.promega.com/tbs/tb325/tb325.pdf. Data were normalized to the to AC100 inhibition (1.43 uM quinidine).
# Keywords: P450, CYP2D6, Luciferase, MLSMR, MLSCN, NIH Roadmap, qHTS, NCGC
# Potency means the concentration at half of the fitted maximal effect.
# Cytochrome P450 2D6 (Homo sapiens), sequence (P10635 whole entry, looked up): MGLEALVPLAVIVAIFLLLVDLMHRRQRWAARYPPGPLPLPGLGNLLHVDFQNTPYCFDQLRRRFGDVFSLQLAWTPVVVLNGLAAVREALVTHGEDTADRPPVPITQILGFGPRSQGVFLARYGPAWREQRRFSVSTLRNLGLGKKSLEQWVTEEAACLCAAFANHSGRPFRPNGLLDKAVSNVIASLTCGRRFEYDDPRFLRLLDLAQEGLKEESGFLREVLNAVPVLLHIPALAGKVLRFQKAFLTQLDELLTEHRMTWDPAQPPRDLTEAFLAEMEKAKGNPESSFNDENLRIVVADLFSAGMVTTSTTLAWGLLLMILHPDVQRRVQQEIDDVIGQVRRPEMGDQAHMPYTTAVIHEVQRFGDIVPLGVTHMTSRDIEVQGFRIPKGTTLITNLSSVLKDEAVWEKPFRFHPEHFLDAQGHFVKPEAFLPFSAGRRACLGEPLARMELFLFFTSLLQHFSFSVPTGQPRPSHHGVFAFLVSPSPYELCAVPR
row,SMILES,Potency
1,c1ccc(CCN2CCN=C2Cc2ccccc2)cc1,126 nM (active)
2,CC(C)(CN)CN,inactive
3,c1ccc(SCCc2ccncc2)cc1,1260 nM (active)
4,Cc1cc2ccccc2c[n+]1CC(O)C[n+]1cc2ccccc2cc1C,25.1 nM (active)
5,COc1ccccc1-c1nc(NCc2ccccc2)c2ccccc2n1,1580 nM (active)
6,O=C(O)CCC/C=C\C[C@H]1[C@@H](/C=C\[C@@H](O)C2Cc3ccccc3C2)[C@H](F)C[C@H]1O,inactive
7,c1ccc(C(CCN2CC3CCC(CC3)C2)c2ccccc2)cc1,794 nM (active)
8,CCc1cccc2c3c([nH]c12)[C@](CC)(CC(=O)O)OCC3,inactive
9,O=C(O)[C@@H](c1ccccc1)[C@@H](C(=O)O)c1ccccc1,inactive
10,NNC(=O)c1ccc[n+](CCc2ccccc2)c1,2000 nM (active)
11,O=C1C(Cl)=C(Nc2ccc(S(=O)(=O)Nc3ccccn3)cc2)C(=O)c2ccccc21,3160 nM (active)
12,CCC[C@@H]1O[C@@H]2C[C@@H]3[C@@H]4CCC5=CC(=O)C=C[C@@]5(C)[C@H]4[C@H](O)C[C@@]3(C)[C@@]2(C(=O)CO)O1,inactive
13,Nc1cc2c(nc3c4ccccc4c(N)cc3[n+]2-c2cccc3ccccc23)c2ccccc12 (tested in a mixture with another compound),1580 nM (active)
14,O=C(O)c1nn(-c2ccccc2-c2n[nH]c(=O)[nH]c2=O)c(=O)[nH]c1=O,inactive
15,CC1=NCC[N@@+]1(CCc1ccccc1)Cc1ccccc1,50.1 nM (active)
16,N=C(N)SCc1cccc2c(=O)cc(-c3ccccc3)oc12,2510 nM (active)
17,N=c1sc2ccccc2n1CCS (tested in a mixture with another compound),316 nM (active)
18,Cc1ccc(C)c(NC(=O)NCc2ccc(Cl)cc2)c1,3980 nM (active)
19,N[C@@H](C(=O)O)[C@@H]1C[C@H]1C(=O)O,inactive
20,O=C(O)C(=Cc1ccc(-c2ccccc2)cc1)C(=O)O,inactive

row,SMILES,Potency
1,CN(C)CCNc1nc2c(c(=O)n(C)c(=O)n2C)n1C,inactive
2,NCCCc1c(-c2ccccc2)nc(N)[nH]c1=O,inactive
3,OCCN(CO)CO,inactive
4,C[C@@]12CCC(=O)C=C1CC[C@H]1[C@H]3CC[C@](O)(C(=O)CO)[C@]3(C)CC[C@@H]12,inactive
5,Nc1ccn([C@H]2CC[C@H](CO)O2)c(=O)n1,inactive
6,O[C@@H](c1cc(-c2ccc(Cl)cc2)nc2ccccc12)[C@@H]1CCCCN1,631 nM (active)
7,S=C1N[C@H](c2ccccc2)N[C@H](c2ccccc2)S1,3980 nM (active)
8,c1cncc(CNCc2cccnc2)c1,inactive
9,CCNC(=O)[C@@H]1O[C@@H](n2cnc3c(NCc4ccccc4)ncnc32)[C@@H](O)[C@H]1O,inactive
10,Nc1ncnc2nc[nH]c12.Nc1ncnc2nc[nH]c12.[Cl][Pt]([Cl])([Cl])[Cl],inactive
11,O=C(O)[C@@H]1[C@@H](C(=O)O)[C@]23C[C@@]2(C(=O)O)[C@]2(C(=O)O)CCC3=C3CCCC312,inactive
12,CC(C)(C)c1ccc(O)c(CN(Cc2cc(C(C)(C)C)ccc2O)C2CCCCC2)c1,501 nM (active)
13,C#C[C@H](N)CCC(=O)O,inactive
14,Sc1ccc2ccccc2c1CNCc1ccccc1,1260 nM (active)
15,CN(C)CCCN1c2ccc3ccccc3c2Sc2cccc(Cl)c21,501 nM (active)
16,Cc1ccc(CSC(N)=Nc2ccccc2)cc1C,794 nM (active)
17,CC(CCC(=O)O)(c1ccc(O)cc1)c1ccc(O)cc1,inactive
18,Cc1c(Cl)c(S(N)(=O)=O)cc(S(N)(=O)=O)c1NC(=O)c1ccc(Cl)cc1,inactive
19,NS(=O)(=O)c1cc2c(cc1Cl)=NC(CCC(=O)O)=NS=2(=O)O,inactive
20,C[C@@H]1CCCN(C[C@@H](O)CN2CCCc3ccccc32)C1,1580 nM (active)

# Reference: PubChem BioAssay (NCATS)
